Many of the other results were omitted from the sample, so hits are more common in it than they were.
CHX counter: counter-screen hit for Shiga toxin inhibitors, cycloheximide; cell reporter, cycloheximide protein synthesis inhibition counterscreen; max response, %; hit rate 12% among 300,000; AID 2314; in the data active = max response mostly above about 13%, no sharp cut-off; inactive = mostly below about 14%; also: read at 38.3 µM for the half of the compounds with a filed dose; 0% is about no effect
RE007 growth inh: less growth of the S. pombe RE007 Vpr strain. S. pombe RE007 Vpr strain, BacTiter-Glo ATP luminescence, 24 h. Potency, µM (top dose mostly 92.2 µM), without a hit: at the highest dose activity change, negative = less growth, usual class: inhibitors. hit rate 0.21% among 360,000. AID 651644; active = well fitted falling curve with a large enough effect; also: potency is read from the fitted curve at half-maximal effect; % is scaled to controls: 0 for no effect and ±100 for the full control effect; nearly all actives have a fitted effect of over 50% in size
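Fission yeast RE007 carrying one integrated HIV-1 vpr copy, seeded at OD 0.01 in PMG+AL medium with 23 nL pinned compound. Grown 24 h at 30 degrees; viability read by BacTiter-Glo luminescence after 5 min.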
LmPK inhibitor: LmPK (Leishmania mexicana) enzyme inhibition. hit rate 0.37% among 290,000. Q27686. purified LmPK, Kinase-Glo ATP luminescence, 1 h. Potency, µM (series often up to 57.5 µM), for inactives: at the top dose activity change, negative = inhibition, usual class: inhibitors; also: potency is read from the fitted curve at half-maximal effect; % is scaled to controls: 0 for no effect and ±100 for the full control effect
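0.1 nM LmPK, 0.5 mM PEP, 0.1 mM ADP; 50 mM imidazole pH 7.2, 7 mM MgCl2, 50 mM KCl; 1 h RT. Kinase-Glo luminescence readout, normalized to no-enzyme (full inhibition) and uninhibited wells.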
Tb PYK inh: blocks Trypanosoma brucei pyruvate kinase | TbPYK enzyme, Kinase-Glo Plus ATP luminescence, 45 min | Potency, µM (doses to about 76.8 µM), for the others: at the top dose activity, negative = inhibition, hits mostly inhibitors | hit rate 0.12% among 410,000 | AID 624173; also: potency is read from the fitted curve at half-maximal effect; % is scaled to controls: 0 for no effect and ±100 for the full control effect; nearly all actives have a fitted effect of over 50% in size
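T. brucei PYK with substrate was exposed to pin-transferred compounds across a concentration series, then started with 130 uM ADP (final). After 45 min at room temperature, Kinase-Glo Plus luminescence was read, normalized and curve-fitted.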
Shiga inhibitor: blocks Shiga toxin action in Vero cells; Vero cells, Shiga toxin protein synthesis inhibition reporter; inhibition, % at 38.7 µM; hit rate 9.2% among 290,000; in the data active = inhibition mostly above about 28%, no sharp cut-off; inactive = mostly below about 43%; also: 0% is about no effect
FBPA Giardia inh: blocks Giardia fructose-bisphosphate aldolase activity. purified Giardia FBPA. A8B2U2. Potency, µM (series often up to 59.6 µM), without a hit: at the top dose activity, negative = inhibition, hits mostly inhibitors. hit rate 0.71% among 290,000; also: potency is read from the fitted curve at half-maximal effect; % is scaled to controls: 0 for no effect and ±100 for the full control effect; nearly all actives have a fitted effect of over 55% in size
Target sequence (A8B2U2 whole entry, looked up): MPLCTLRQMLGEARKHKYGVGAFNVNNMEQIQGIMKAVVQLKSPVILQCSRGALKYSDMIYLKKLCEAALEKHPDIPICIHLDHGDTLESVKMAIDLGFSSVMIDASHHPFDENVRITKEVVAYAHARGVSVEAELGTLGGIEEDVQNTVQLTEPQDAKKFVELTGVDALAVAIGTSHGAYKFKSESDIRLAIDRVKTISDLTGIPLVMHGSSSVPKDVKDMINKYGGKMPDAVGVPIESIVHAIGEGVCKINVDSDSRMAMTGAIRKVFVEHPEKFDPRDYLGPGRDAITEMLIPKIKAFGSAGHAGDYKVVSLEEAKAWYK
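Giardia FBPA (40 nM reagent) was preincubated 10 min at RT with compound (up to 57.5 uM final), then substrate plus GAPDH/TPI/NAD/arsenate coupling system with diaphorase/resazurin was added; resorufin fluorescence (525/598 nm) was read after 20 min.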
* marks the source's active call; other numbers are inactive results; u = inconclusive; x = no result shown; [ ] = another dose, or the depositor's remark. Unless noted, calls follow the shape of the dose curve; as a rule, active = well fitted curve in the direction sought with a large enough effect; inconclusive = small, poorly fitted or top-dose-only effect, or another doubt; inactive = no such curve, though single readings can be large; an effect the other way counts as inactive or inconclusive.

SMILES | CHX counter | RE007 growth inh | LmPK inhibitor | Tb PYK inh | Shiga inhibitor | FBPA Giardia inh
Cc1ccc2c(CC(=O)N3CCN(c4cccc(Cl)c4)CC3)coc2c1 | x | x | x | -2% | x | x
CCS(=O)(=O)N1CCc2nc(-c3ccccc3)sc2C1 | 48* | 2% | -10% | -5% | 72* | 0%
CC(=O)c1ccc(N2C(=O)[C@@H]3[C@H](C2=O)[C@H]2c4ccccc4C=NN2[C@@H]3C(C)=O)cc1 | 10* | 2% | 7% | -1% | 32 | -6%
CN(CC1COCCO1)C(=O)c1cc(COc2c(F)cccc2F)on1 (configuration not stated) | 27* | -29% | 6% | 2% | 53* | 4%
Cc1[nH]n(-c2ccccc2)c(=O)c1N=Nc1ccccc1 | 23* | 7% | -1% | 1% | 48 | -25%
Cc1cc(C)c(S(=O)(=O)OC[C@H]2C=CC[C@@H](CCC[C@H]3O[C@H](C(=O)OC(C)C)CC[C@@H]3C)O2)c(C)c1 | x | x | x | x | x | 0%
Cn1cc(Br)c(C(=O)NC2CCCCCC2)n1 | 17* | -8% | -7% | -11% | 56 | x
CC(C)(C)NC(=O)CCSc1nnc(-c2ccco2)o1 | 27* | 0% | 4% | 0% | 37 | -6%
CN(C(=O)c1ccc(COc2ccccc2Cl)o1)c1ccccc1 | 15 | -7% | 2% | 3% | 17 | -3%
COc1ccc(-c2cc(C(=O)O)nc3ccc4ccccc4c23)cc1OC | 18* | -1% | 6% | 3% | 41* | -10%
O=C(Nc1ccc2c(c1)OCO2)c1cccc(F)c1 | 34* | 2% | u | -4% | 75* | 3%
CCOc1ccccc1N1CCN(C(=O)c2cc(-c3cccnc3)nc3c(Cl)cccc23)CC1 | -3 | 3% | 2% | 2% | -2 | x
Cc1oc2ncn(CC(C)C)c(=O)c2c1C(=O)NCCCN1CCC(C)CC1 | x | x | x | 2% | x | x
O=C(O)Cc1c[nH]c2ccccc12 | x | 0% | x | -2% | x | x
O=C(Nc1ccc(Br)cc1)c1ccco1 | 30* | -2% | -17% | -1% | 16 | -2%
COC(=O)[C@]12CCCCC=C1N(CCC1=CCCCC1)C(=O)[C@H](CC(=O)NCc1cccc3ccccc13)C2 | x | -5% | x | -6% | x | x
O=C(c1cc2ccccc2o1)c1nc2c(n1O)CCCCC2 | 47* | u | -1% | -3% | 83* | -7%
CC(=O)c1c(C)[nH]c(C(=O)OCc2cccc(C)c2)c1C | 36* | 0% | -2% | -1% | 95* | 0%
O=C(Nc1ccc2c(c1)CCC2)c1ccccc1F | 63* | -23% | u | 4% | 97* | -2%
CC(C)OCCCN1CN(S(=O)(=O)c2ccc(Cl)cc2)c2nc3ccccc3nc21 | 18* | 0% | -2% | -1% | 11 | -5%
O=S(=O)(NC(=S)NC1CCCCC1)c1ccc(Cl)cc1 | -1 | -17% | -3% | 0% | -3 | 13%
CCc1ccc2oc(-c3cc(N)cc(C)c3O)nc2c1 | 36* | -13% | -9% | -9% | 80* | -16%
Clc1ccc(-c2cnc(Oc3ccccc3)nc2)cc1 | 74* | 11% | -1% | -6% | 163* | 2%
CCc1ccc(CNC(=O)Cc2ccc(NC(=O)N3CCSc4ncccc43)cc2)cc1 | x | x | x | 5%[15.4 µM] | x | x
COCC(=O)NC1CCN(CC(=O)Nc2ccc(OC)cc2[N+](=O)[O-])CC1 | -2 | 9% | -1% | 1% | -6 | 1%
SMILES | CHX counter | RE007 growth inh | LmPK inhibitor | Tb PYK inh | Shiga inhibitor | FBPA Giardia inh
Cc1ccc2c(c1)cc(C(=O)NCc1ccc(F)cc1)n2C | x | x | x | 14% | x | x
COc1cccc(NC(=O)c2cc3ccccc3oc2=O)c1 | 42* | -9% | -9% | -20% | x | 10%
COc1ccc(NC(=O)CN2C(=O)C3(SCC(=O)N3c3cccc(OC)c3)c3ccccc32)cc1 (configuration not stated) | x | x | x | 0% | x | x
FC(F)(F)c1ccc(-c2nc3ccccc3s2)cc1 | x | -2% | x | -11% | x | x
O=C(NC1CCCCC1)c1noc2c1CCCCC2 | 39* | -25% | -14% | 1% | 72* | -4%
COc1cc(C(=O)N2CCN(c3ccc(Nc4ccccc4)nn3)CC2)cc(OC)c1OC | x | x | x | -3% | x | x
O=C(CCCOc1ccccc1)NCCc1ccccc1 | 14* | 13% | 5% | 9% | 29 | 1%

Source: PubChem (National Center for Advancing Translational Sciences (NCATS))
